# Bioassay records as filed in PubChem BioAssay.
# A selection: hits, their analogues and other compounds. The true share with any hit is near 6.2%.
# LASV entry inh – blocks Lassa virus binding to or entry into cells | Lassa virus pseudotype entry inhibition, cell reporter | Potency, µM (doses to about 37.9 µM), for the others: at the highest dose activity change, negative = inhibition, actives largely listed as inhibitors | 300,000 tested, 1.2% active; calls by dose curve; tested in HEK293 cells; note: potency is the fitted concentration of half-maximal effect; nearly all actives have a fitted effect of over 50% in size
# Marburg entry inh – inhibitors of Marburg virus binding or cell entry; Marburg virus pseudotyped entry inhibition, cell reporter; Potency, µM (series often up to 37.8 µM), for the others: top-dose activity change, negative = inhibition, usual class: inhibitors; 300,000 tested, 1.8% active; calls by dose curve; tested in HEK293 cells; note: potency is the fitted concentration of half-maximal effect
# HCMV antiviral – blocks human cytomegalovirus replication; HFF cells, HCMV-luciferase reporter, 72 h; stronger effect = lower value; activity change, negative = inhibition, % at 57.5 µM; 410,000 tested, 4.5% active; AID 1259415; in the data active = activity change below about -60%; inconclusive = no clear call, values can overlap the other calls; inactive = above about -39%
#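 After 16 h attachment at 37C, HFF cells received test compound and HCMV-luciferase (1 PFU/cell); reporter luminescence read 72 h later, data normalized against buffer-only and known inhibitor Salinomycin.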
# FMDV antiviral – blocks foot and mouth disease virus; Potency, µM (titrated, usually from 57.9 µM), inactives show top-dose activity change, negative = inhibition, usual class: inhibitors; 410,000 tested, 1.2% active; FMDV antiviral cell-based qHTS; AID 1159524; calls by dose curve; tested in HEK293T cells; note: read-out not given here; potency is the fitted concentration of half-maximal effect; nearly all actives have a fitted effect of over 45% in size
# Numbers without * were called inactive; ? = inconclusive; nt = not tested or not shown; ! = repeats disagree; [ ] = remark or other dose. % is set by controls: 0 for no effect and ±100 for the full control effect.
SMILES,LASV entry inh,Marburg entry inh,HCMV antiviral,FMDV antiviral
COc1ccccc1-c1cncnc1NCc1cccnc1,nt,nt,nt,9%
CC(C)(C)OC(=O)N(CCc1ccccc1)Cc1cccc(OCc2cccc(NC(=O)c3ccccc3)c2)c1,nt,nt,-36,-15%
COc1ccc(-c2cc(C(=O)Nc3ccc(C(N)=O)cc3)c3ccccc3n2)cc1OC,-21%,?,-92*,-9%
Cc1sc(NC(=O)c2ccco2)nc1-c1ccc2c(c1)CC(C)N2C(=O)C1CC1 (stereo not given),9.2µM*,10µM*,-97*,14µM*
Cc1cccc(NC(=O)c2cc(-c3ccccn3)nc3ccccc23)c1C,?,?,-37,14µM*
COC(=O)[C@]12CCCCC=C1N(CCc1ccc(OC)c(OC)c1)C(=O)[C@H](CC(=O)NCc1cccc3ccccc13)C2,nt,nt,8,-23%
Cc1cc2c(=O)n(Cc3ccco3)c(SCC(=O)c3ccc(Cl)s3)nc2s1,?,?,-65*,?
Cc1ccc(C(=O)Nc2sc(C)c(-c3ccccc3)c2C(N)=O)cc1[N+](=O)[O-],?,?,?,1.8µM*
COc1ccc(NC(=O)CN(C)C(C)C(=O)N2CCCCC2)cc1 (stereo not given),8%,?,-18,-18%
COc1cc(Nc2ncc3c(C)nc(-c4cccc(C(F)(F)F)c4)n3n2)cc(OC)c1OC,10µM*,nt,nt,nt
O=[N+]([O-])c1cc(S(=O)(=O)Oc2ccccc2)ccc1Cl,?,?,-89*,?
COc1ccccc1OCCOCCOc1c(C)cc(C)cc1Br,-5%,-10%,-22,-9%
Cc1ccc(S(=O)(=O)Nc2c(C)n(C)n(-c3ccccc3)c2=O)cc1,?,1%[46.1 µM],-98*!,-6%
COc1ccc(-c2cn(Cc3ccc(C(=O)c4ccccc4)cc3)nn2)cc1,nt,nt,-82*,10%
O=c1[nH]c(=S)[nH]c(O)c1N=Nc1ccc2c(c1)OCO2,?,?,?,0%
COC(=O)C1=CNC=C(C(=O)OC)C1c1cccc(OC)c1,1%,-1%,-9,-8%
COc1ccc(CCNC(=O)CCS(=O)(=O)c2cccc3nsnc23)cc1OC,10%,-28%,55,4%
COC1=CC(=O)c2nc(Cl)ccc2C1=O,nt,nt,-101*,10µM*
O=C(c1cccc(Cl)c1)N1CCC(=O)N(C(COCc2ccccc2)Cc2ccccc2)CC1 (stereo not given),4.6µM*,?,14,-20%
CNc1cccnc1C=NNC(N)=S,0.63µM*,1.3µM*,-99*,2%
CC(C)(C)OC(=O)N(CCc1ccccc1)Cc1ccc(OCc2cccc(NC(=O)/C=C/c3ccccc3)c2)cc1,nt,nt,62,23%
COC(=O)n1c(=O)oc2ccc(S(=O)(=O)N3CCCCC3)cc21,-1%,10%,4,8%
CCc1ccccc1NC(=O)CNC(=O)c1ccc(S(=O)(=O)NCc2ccco2)cc1,nt,nt,-102*,32%
CC(C)c1ccc(NC(=O)Cn2cc(S(=O)(=O)N3CCN(c4ccccc4F)CC3)c3ccccc3c2=O)cc1,-3%[46.1 µM],-14%[46.1 µM],8,-19%
CN(CC1COc2ccccc2O1)c1nc(-c2cccnc2)nc2ccccc12 (stereo not given),?,2.6µM*,-17,25µM*
SMILES,LASV entry inh,Marburg entry inh,HCMV antiviral,FMDV antiviral
Nc1ccc2nc(-c3ccccc3)c(-c3ccccc3)nc2c1,-17%,-10%[46.1 µM],47,-23%
COc1ccc(CCN2C(=O)CC(N3CCN(S(=O)(=O)c4ccccc4)CC3)C2=O)cc1 (stereo not given),-1%,-7%,-3,-15%
CCCC1NC(=O)c2cccnc2-n2c1nc1ccccc1c2=O (stereo not given),nt,nt,-4,-14%
CCOC(=O)[C@]12CCC=C1N(Cc1ccco1)C(=O)[C@H](CC(=O)NCc1ccc(OC)c(OC)c1)C2,nt,nt,5,-21%
CCOC(=O)[C@H]1[C@H]2COc3ccc(Cl)cc3[C@@H]2N2C(=O)CN(Cc3ccc(F)cc3)C(=O)[C@@]12C,nt,nt,-3,-21%
O=C1C2C(c3ccccc3)CC=CC2[C@H](c2cccc([N+](=O)[O-])c2)N1Cc1ccccc1 (stereo not given in full),nt,nt,-28,-15%
CCN1/C(=C/C(C)=C/c2sc3ccccc3[n+]2CC)Sc2ccccc21,1.1µM*,1.6µM*,-100*,10µM*
C=C(c1ccccc1Cl)[n+]1ccccc1,-12%,?,-60*,-12%
CC(C)(C)OC(=O)N/N=C\c1cccnc1,13%,20%[46.1 µM],-11,3%
COc1ccc(C(N)=O)cc1N,-1%,1%,-15,2%
FC(F)(F)Oc1ccc(Nc2cc3[nH]c(-c4ccccc4)cc3cn2)cc1,nt,nt,-34,nt
CCOc1ccc(NC(=O)CSc2ncc(-c3ccc(F)cc3)n2Cc2ccco2)cc1,nt,nt,-27,-15%
CCN(c1ccccc1)S(=O)(=O)c1ccc(C(=O)Nc2nnc(CSC)o2)cc1,nt,nt,-95*,-22%
CC(C)n1c(N2CCN(CC(=O)NCc3cccs3)CC2)nc2ccccc21,10%,?,-14,0%
O=C(NC1CCCN(Cc2ccc(Cl)cc2)C1)c1cnc2ccccn2c1=O (stereo not given),?,?,-65*,-29%
Cc1nn2c(N3CCN(C(=O)c4ccco4)CC3)cc(C(C)(C)C)nc2c1-c1ccccc1,3%,-8%,-64*,14µM*
Cc1ccc(SCC(=O)N2CCN(c3ccccn3)CC2)cc1,11%[46.1 µM],26%[46.1 µM],6,10%
Cc1cccc(/C=C2\CCC(=C3SCCCS3)C2=O)c1,?,?,?,-27%
Cc1cccc(-n2c(C)nc3cc(C(=O)NCc4ccc5c(c4)OCO5)ccc32)c1,5%,1%,-40,11%
CCN(CC)CCCNC(=O)c1nn(-c2ccc(C)cc2)c(=O)c2c1c1ccccc1n2C,-14%[46.1 µM],?,-23,-5%
CN(C)S(=O)(=O)c1ccc(N2CCCC2)c(C(=O)NNC(=O)COc2ccccc2F)c1,2%[46.1 µM],-24%,-15,3%
CCOC(=O)N1CCC(NC(=O)C2=C(C)C(=O)OC23CCC(C)CC3)CC1 (stereo not given),nt,nt,9,-18%
O=c1cc(-c2ccccc2)[nH]c2ccccc12,-6%,?,-76*,-12%
CN(Cc1ccccc1)c1nc(N)c([N+](=O)[O-])c(NCc2ccccc2)n1,?,?,?,35µM*
O=C(CSc1ccc2ccccc2n1)Nc1nsc(-c2ccc(Cl)cc2)n1,16%[46.1 µM],?,15,13%
O=S(=O)(/C=C/c1ccccc1)N1CCN(c2nc(-c3cccnc3)nc3ccccc23)CC1,?,11µM*,?,-20%
Cc1ccc(N(C(=O)c2snc(C(N)=O)c2N)C(C(=O)NC2CCCC2)c2ccco2)cc1 (stereo not given),?,?,-71*,-15%
COc1ccc(CCNC(=O)C2CCN(S(=O)(=O)c3cccs3)CC2)cc1OC,-7%[46.1 µM],10%[46.1 µM],-96*,-17%
CCOC1(OCC)C(c2ccc(Cl)cc2)C(C#N)(C#N)C1(OCC)OCC (stereo not given),21µM*,?,?,?
